According to PubChem BioAssay (NCI):
This is part of a sample that, as a whole, favours compounds with a hit. Of some 83,000 tested, about 20% had one in any assay.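 Single-dose data. Exposure time 48 hours. Values below 10 considered active.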 A number with no mark means an inactive call. The source made the active and inactive calls.

Experiments:
Experiment in all cases: NCI-60 one-dose screen, 48 h (100 = growth as untreated, 0 = no growth, -100 = all killed)
Settings in all cases: 10 µM unless noted
T-47D breast = system: T-47D breast
BT-549 breast = system: BT-549 breast
MDA-MB-435 melanoma = system: MDA-MB-435 melanoma
SW-620 colon = system: SW-620 colon
MCF7 breast = system: MCF7 breast
HCT-116 colon = system: HCT-116 colon
HCC-2998 colon = system: HCC-2998 colon
KM12 colon = system: KM12 colon

SMILES	growth (T-47D breast)	growth (BT-549 breast)	growth (MDA-MB-435 melanoma)	growth (SW-620 colon)	growth (MCF7 breast)	growth (HCT-116 colon)	growth (HCC-2998 colon)	growth (KM12 colon)
CCCCc1n(Cc2ccc3ccccc3c2)cc[n+]1Cc1ccc2ccccc2c1	-1.14% (active)	-76.4% (active)	-77.5% (active)	1.48% (active)	-42.3% (active)	-97.2% (active)	-5.21% (active)	-82.5% (active)
CCOC(=O)c1sc(NC(=O)COc2cccc(/C=C3\Cc4ccc(Cl)cc4C3=O)c2)nc1C	98.8%	115%	103%	94.6%	54.3%	12.3%	-19.5% (active)	103%
COc1cc(C2=NN(C=O)C(c3cccc(Nc4ccnc5cc(Cl)ccc45)c3)C2)cc(OC)c1OC (centres undefined)	63.2%	61.5%	84.5%	88.6%	68.8%	62.6%	107%	91%
N#Cc1c(-c2ccccc2)cc(-c2ccccc2)n(CCC(=O)O)c1=O	44.1%	27.2%	-9.89% (active)	37.3%	35%	40%	74.3%	34.5%
COc1ccc(/C=C/C(=O)c2cccc(NS(C)(=O)=O)c2)cc1	70.6%	105%	90%	50.5%	50.4%	21%	111%	38.5%
O=c1[nH]c(N2CCC(Cc3ccccc3)CC2)nc2sc3c(c12)CCCC3	96.6%	109%	102%	101%	98.1%	104%	103%	100%
COc1cc(-c2nnc(-c3nc(-c4cc(OC)c(OC)c(OC)c4)n4ccccc34)o2)ccc1N	54.5%	67.1%	82.5%	87%	71.2%	54.2%	89.1%	68.3%
OCCN1CCN(CCCN2c3ccccc3Sc3ccc(C(F)(F)F)cc32)CC1	54.5%	53%	-46.1% (active)	-31.2% (active)	18.3%	2.28% (active)	-83.2% (active)	9.9% (active)
OC(c1ccccc1)C(NCc1ccccc1)c1ccccc1 (centres undefined)	91.7%	98.7%	78.9%	92.9%	97.1%	66.1%	105%	102%
O=C(Oc1cccc2ccccc12)c1ccccc1C(=O)c1ccccc1	87.4%	99.7%	73.5%	99.4%	109%	82%	103%	92.2%
CSc1nc(Nc2ccc(S(=O)(=O)Nc3ccon3)cc2)c(C#N)c(-c2ccc(Cl)cc2)n1	97%	90.5%	97.9%	70.5%	94.3%	65.8%	94.4%	104%
CCCCN1c2nc3ccccc3cc2Sc2cc3ccccc3nc21	13.7%	97.1%	151%	94.4%	7.26% (active)	95.1%	86.5%	68.3%
Cc1cc(-c2ccccc2)cc(C)n1	114%	113%	105%	109%	93.5%	104%	107%	112%
COc1ccc(-c2cnc(SCC(=O)Nc3ccc(-c4nc5ccccc5s4)cc3)n2-c2ccc(OC)cc2)cc1	93.1%	108%	114%	110%	47.4%	107%	–	113%
O=C(CSc1ncc(-c2ccccc2)n1-c1ccccc1)Nc1ccc(-c2nc3ccccc3s2)cc1	56.3%	103%	55.9%	64.4%	31.2%	42.1%	–	51.1%
O=[N+]([O-])c1ccc2[nH]cc(-c3c4ccccc4cc4[nH]c5ccc([N+](=O)[O-])cc5c34)c2c1	-10.2% (active)	19.2%	-11.6% (active)	28%	8.11% (active)	9.37% (active)	–	5.55% (active)
O=C(C(=O)c1cc(Br)ccc1O)c1cc(Br)ccc1O	8.38% (active)	21.7%	49.8%	66.5%	36.5%	40.3%	–	48.6%
Cc1ccccc1NC(=O)NC(CC(N)=O)c1ccc2c(c1)nc(-c1cccc(Oc3ccc(C(C)(C)C)cc3)c1)n2CCCN1CCCCC1C (centres undefined)	47.4%	93.7%	-53.7% (active)	-62.2% (active)	-76.3% (active)	-73.7% (active)	–	-35.3% (active)
CCN(CC)CCNCC(=O)Oc1ccc(/C=C/C(=O)CC(=O)/C=C/c2ccc(OC(=O)CNCCN(CC)CC)c(OC)c2)cc1OC	26.6%	-49.4% (active)	-30% (active)	-26.5% (active)	11.6%	-9.15% (active)	–	-19.5% (active)
COc1cc(C(=O)/C=C/c2cccc(Nc3ccnc4cc(Cl)ccc34)c2)cc(OC)c1OC	-46.4% (active)	-27.9% (active)	-16.1% (active)	-51.5% (active)	-40.3% (active)	-62.5% (active)	–	-8.69% (active)
O=C1c2cccc3c([N+](=O)[O-])ccc(c23)C(=O)N1CCCCl	-48.4% [100 µM] (active)	-98.2% [100 µM] (active)	-89.3% [100 µM] (active)	-44.4% [100 µM] (active)	-65.5% [100 µM] (active)	-90.6% [100 µM] (active)	–	-81.3% [100 µM] (active)
ICCC(c1ccccc1)(c1ccccc1)c1ccccc1	39.2%	54.6%	35.9%	80.7%	35.1%	33.2%	–	57.7%
COc1cc2c(cc1OC)C(CC1(O)CCCCC1)N(S(=O)(=O)c1ccc(C)cc1)CC2 (centres undefined)	29.7% [100 µM]	-1.8% [100 µM] (active)	-23.1% [100 µM] (active)	15.6% [100 µM]	25.7% [100 µM]	9.09% [100 µM] (active)	–	4.08% [100 µM] (active)
CCOC(=O)OCC(=O)[C@@]1(O)CC[C@H]2[C@@H]3CCC4=CC(=O)CC[C@]4(C)[C@H]3[C@@H](O)C[C@@]21C	91.4%	101%	111%	98.3%	94.9%	98.3%	–	106%
COc1ccc2cc(C3=CC(=O)CCC3)ccc2c1	59.6%	97.1%	93%	117%	110%	92.5%	–	109%
CCOC(=O)/C(=C/CC/C(C)=C/CC/C(C)=C/CCc1ccoc1)CC(=O)N1CCCCC1	27.7%	88%	34.1%	64.6%	32%	44.9%	–	49%
Clc1ccc2[nH]cc(-c3cncn3CCc3ccccc3)c2c1	13.2%	40.3%	50.9%	72.8%	53.2%	44.1%	–	72.9%
O=C1CSC(c2ccccc2O)N1c1nnc(Cn2ccnc2)o1 (centres undefined)	60.6%	64.5%	13.4%	61.5%	47.9%	50.8%	–	45.1%
